Measured values: the supplement of paper PMC6555819

What was measured:
Assay in all cases: PBM binding z-score (relative to random genomic background probes); higher = stronger binding; sequences stand for … in GC…GCGATTGACAGCGTAGAATGAAGG
[1] = system: FXR:RXRa (NR concentration 270 nM, RXRa partner concentration 90 nM)
Procedure, shortened: (§1)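 Custom Agilent 4×180K protein-binding microarrays carried double-stranded probes, each with a 34-nt variable region. These regions held direct-repeat seeds, single-nucleotide variants, half-site ablations and random human genomic background sequences. Ligand-free nuclear receptor dimers were incubated on the arrays for 1 h, antibodies against each partner (one per run) detected binding, and scanned fluorescence was regression-normalized. Binding z-scores take the random background probes as reference.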

[2] = system: LXRa:RXRa (NR concentration 270 nM, RXRa partner concentration 90 nM)
Procedure, shortened: as §1

[3] = system: LXRa homodimer (NR concentration 270 nM)
Procedure, shortened: as §1

[4] = system: LXRb:RXRa (NR concentration 270 nM, RXRa partner concentration 90 nM)
Procedure, shortened: as §1

[5] = system: LXRb homodimer (NR concentration 270 nM)
Procedure, shortened: as §1

[6] = system: PPARa:RXRa (NR concentration 270 nM, RXRa partner concentration 90 nM)
Procedure, shortened: as §1

[7] = system: PPARg:RXRa (NR concentration 180 nM, RXRa partner concentration 90 nM)
Procedure, shortened: as §1

[8] = system: PPARg:RXRa 270nM:90nM, anti-RXR (NR concentration 270 nM, RXRa partner concentration 90 nM)
Procedure, shortened: as §1

[9] = system: PPARg:RXRa 30nM:10nM, anti-RXR (NR concentration 30 nM, RXRa partner concentration 10 nM)
Procedure, shortened: as §1

[10] = system: PPARg:RXRa 90nM:30nM, anti-RXR (NR concentration 90 nM, RXRa partner concentration 30 nM)
Procedure, shortened: as §1

Sequence | PBM binding z-score [1] | PBM binding z-score [2] | PBM binding z-score [3] | PBM binding z-score [4] | PBM binding z-score [5] | PBM binding z-score [6] | PBM binding z-score [7] | PBM binding z-score [8] | PBM binding z-score [9] | PBM binding z-score [10]
ATCTCTAGGTAAGACGCAGTTCAGTGAAGAACGC | 0.238 | 0.0302 | 0.0448 | -0.176 | 0.151 | -0.0926 | 0.38 | 0.423 | 0.101 | 0.323
ACAGACAGGTGATTGAAGGTAACTCAGCTGGACG | 0.407 | 0.000463 | -0.444 | -0.451 | -0.457 | 0.0856 | 0.626 | -0.0372 | 0.0722 | -0.274
GCGACTGGGGCAAAGCAGGTTACAATAAGGTTGG | 0.383 | 0.245 | -0.467 | 0.623 | -0.699 | 1.6 | 1.48 | 1.49 | 0.224 | 0.898
TCTTGTAGATCAATCAGGTTAAGAAAGCCTGAGT | 0.77 | 0.362 | 0.00408 | 0.532 | 0.279 | 0.703 | -0.495 | 1.31 | 2.82 | 2.3
CGTCCAAGGTCAAAGGTCCGTGAAGAGATGACGG | 7.36 | 5.64 | 0.823 | 4.24 | 0.921 | 5.73 | 6.71 | 6.69 | 4.16 | 5.81
CAAACTAGGTCACCGGAAGGTTAAAGTCCGCATG | 5.17 | 4.53 | 1.89 | 3.61 | 0.743 | 5.67 | 9.32 | 7.58 | 5.78 | 7.27
ATGGAAAGGTCGACGAGGTGAGTATACACCGTTT | 4.39 | 3.03 | -0.133 | 2.47 | 0.238 | 4.12 | 2.69 | 2.93 | 1.17 | 1.95
CCTGCTAGGTAATGGTCAGCTAATCTACAGTATG | -0.151 | -0.438 | -0.575 | -0.764 | -0.48 | -0.344 | -0.182 | -0.104 | -0.225 | -0.424
TCTCGGAGGACACGAAAGTCAGAGCTTTCCAGAG | 0.434 | -0.603 | -0.708 | -0.456 | -1.24 | 0.0493 | -0.000671 | 0.487 | 2.23 | 1.24
CAAACTAGGTCACATAGGTCAAAGTCCGTGCGTA | 6.12 | 5.33 | 4.86 | 5.05 | 1.48 | 5.74 | 9.47 | 7.44 | 6.05 | 7.51
CCTGCTAAGTCATGGTCAGCTAATCTACAGTATG | -0.197 | -0.105 | -0.185 | -0.137 | -0.307 | -0.22 | -0.135 | -0.368 | -0.358 | -0.204
TGAATGAGGTTGAAGATCAGGGAACGTGGCGTCG | 0.0849 | 0.195 | -0.576 | -0.271 | 0.232 | 0.989 | 1.11 | 2.33 | 0.813 | 1.97
CCTACTGGGCCATGCAGAGGTCATTGATCATATG | 2.63 | 3.58 | 4.68 | 3.51 | -0.363 | 3.84 | 2.51 | 3.33 | 1.11 | 2.41
AGAACGAGGGCAATGATTTGATAGCACGGGTGGC | 0.321 | 0.43 | -0.337 | 0.168 | -0.65 | 1.41 | 1.57 | 0.787 | 0.29 | 0.557
TCATATAGGTAAATGCTAGGTGAAAGTACGATCT | 1.24 | 0.992 | 0.296 | 0.731 | 0.0256 | 1.6 | 1.69 | 2.52 | 3.66 | 3.19
ATCACTAGGTAAAGTTCAGTGAAAGATCGATAGA | 0.984 | 1.7 | 1.43 | 1.17 | 0.688 | 2.22 | 2.59 | 3.38 | 1.45 | 2.7
TTACCAAGGTGAGCGGAGGTCGTTGATCCAACTC | 1.38 | 1.36 | -0.4 | 0.829 | -1.16 | 1.81 | 0.414 | 1.19 | 0.0694 | 0.605
TAGCCTAGGTGATTCAGGGGCCAGTATAGAAAGC | -0.423 | -0.634 | -0.348 | -0.094 | -0.239 | 0.0128 | 0.0919 | -0.199 | -0.433 | 0.0704
TCTAGTTGGTCAAAGGTCACACAATCGAAATGCG | 5.53 | 5.9 | 3.73 | 5.66 | 2.13 | 6.6 | 11.8 | 9.87 | 11.7 | 11.4
TCTATTAGTTGATTAGGGCAATCGAAACAGCGGA | 0.665 | 0.828 | 0.306 | 0.766 | 0.542 | 0.871 | 0.0917 | 2.06 | 3.7 | 2.93
TCATATAGGTAAAAGGTGTAAGTCGGTGTGGTAA | 1.13 | 1.12 | -0.0427 | 1.14 | 0.187 | 3.18 | 5.19 | 6.1 | 5.92 | 7.17
CATACAGGGTCAGCTCGGCCAGAGTAGGGACGGC | 4.13 | 2.91 | -0.117 | 2.06 | 0.463 | 3.97 | 2.99 | 2.64 | 0.565 | 1.72
CGTCAAAGTTCAACTAAGGTAACGTAAAGCACGC | 7.09 | 6.32 | 4.44 | 4.24 | 1.99 | 5.14 | 5.22 | 5.44 | 2.32 | 4.08
AGTCAAAGTTCAGGATGAGGTAACGTAAAGCACG | 4.14 | 3.93 | 1.07 | 2.02 | 0.238 | 3.58 | 4.66 | 4.92 | 2.26 | 3.84
